PubChem BioAssay (EPA / NIEHS)
Inconclusive results are not listed. Active and inactive are the calls of the source. Rule for the calls, unless noted: active = hit-call score of the fitted dose curve at least 0.9, where 1 is the maximum; inactive = score below 0.9.

Key:
[1] = ATG_TAL_CIS: Attagene CIS-FACTORIAL HepG2 Assay for human TAL Basal Promoter (AID 2282966); conditions: HepG2 Attagene cis-factorial TAL promoter reporter; actives raise or lower the signal;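 note: background control endpoint measuring basal TAL promoter reporter mRNA not a specific factor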
Procedure, shortened: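 Fluorescence of labelled reporter cDNA fragments, resolved by capillary electrophoresis, gave the readout. Human HepG2 liver cells carried transiently transfected cis-element reporter units and were treated for 24 hours; activity was fitted bidirectionally against DMSO.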

[2] = ATG_TGFb_CIS: Attagene CIS-FACTORIAL HepG2 Assay for human Transforming Growth Factor (TGF) (AID 2282967); conditions: HepG2 Attagene CIS TGFb reporter, mRNA transcription; actives raise or lower the signal
Procedure, shortened: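 Readout: fluorescently labeled reporter cDNA fragments resolved by capillary electrophoresis after RT-PCR. Transfected HepG2 cells dosed for 24 h; endogenous TF activity at TGFB1-linked cis element; gain or loss fitted relative to DMSO.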

[3] = ATG_VDRE_CIS: Attagene CIS-FACTORIAL HepG2 Assay for human Vitamin D Receptor Element (VDRE) (AID 2282968); conditions: HepG2 VDRE cis-reporter transcription, actives raise or lower the signal
Procedure, shortened: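 RT-PCR/CE readout of reporter mRNA; HepG2, transient transfection, 24 h dosing; DMSO baseline; bidirectional analysis.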

[4] = biological target: Nuclear receptor subfamily 1 group I member 3 (Homo sapiens) (UniProt Q14994); assay: ATG_CAR_TRANS: Attagene TRANS-FACTORIAL HepG2 Assay for human Constitutive Androstane Receptor (CAR) (AID 2282969; active = hit-call score of the fitted dose curve at least 0.9, where 1 is the maximum;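 note: activators raise reporter mRNA above DMSO so AC50 marks induction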); conditions: HepG2 Attagene TRANS-FACTORIAL CAR reporter
Procedure, shortened: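 HepG2 cells transiently transfected with multiplexed GAL4-UAS reporter units expressing chimeric NR-Gal4 proteins; compound exposure 24 h. Reporter mRNA measured by RT-PCR, 6-FAM labelling, HpaI digestion and capillary electrophoresis; gain-of-signal fitted against DMSO baseline.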

[5] = biological target: X-box-binding protein 1 (Homo sapiens) (UniProt P17861); assay: ATG_Xbp1_CIS: Attagene CIS-FACTORIAL HepG2 Assay for human X-box Binding Protein 1 (XBP1) (AID 2282972); conditions: HepG2 XBP1 cis-element reporter, Attagene multiplex; actives raise or lower the signal
Procedure, shortened: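 HepG2 cells transiently transfected with multiple cis-element reporter units report endogenous TF activity; 24 h exposure, then reporter mRNA measured by RT-PCR, 6-FAM labelling, HpaI digestion and capillary electrophoresis. Bidirectional fitting versus DMSO.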

[6] = biological target: Estrogen-related receptor gamma (Homo sapiens) (UniProt P62508); assay: ATG_ERRg_TRANS: Attagene TRANS-FACTORIAL HepG2 Assay for human Estrogen-Related Receptor gamma (ERRg) (AID 2282977; active = hit-call score of the fitted dose curve at least 0.9, where 1 is the maximum;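 note: hits increase reporter signal over DMSO so potencies reflect activators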); conditions: HepG2 Attagene TRANS reporter, ERRg transactivation
Procedure, shortened: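 HepG2 cells transiently transfected with multiplexed GAL4-UAS reporter units driven by chimeric NR-Gal4 proteins; 24 h exposure. Reporter mRNA quantified by RT-PCR, fluorescent labelling, HpaI digestion and capillary electrophoresis; gain of signal vs DMSO.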

[7] = biological target: Glucocorticoid receptor (Homo sapiens) (UniProt P04150); assay: ATG_GR_TRANS: Attagene TRANS-FACTORIAL HepG2 Assay for human Glucocorticoid Receptor (GR) (AID 2282978; active = hit-call score of the fitted dose curve at least 0.9, where 1 is the maximum;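 note: activators score as hits since higher reporter transcript over DMSO is fitted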); conditions: HepG2 Attagene TRANS GR reporter, mRNA transcription
Procedure, shortened: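 Transient MRTU transfection of HepG2 (GAL4-UAS reporters, exogenous NR-GAL4 chimeras), 24 h dosing. Readout: reporter transcript via RT-PCR + capillary electrophoresis fluorescence. Positive direction vs DMSO baseline.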

[8] = biological target: Oxysterols receptor LXR-alpha (Homo sapiens) (UniProt Q13133); assay: ATG_LXRa_TRANS: Attagene TRANS-FACTORIAL HepG2 Assay for human Liver X Receptor alpha (LXRa) (AID 2282980; active = hit-call score of the fitted dose curve at least 0.9, where 1 is the maximum); conditions: HepG2 Attagene TRANS reporter, LXRa transactivation
Procedure, shortened: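 Transfect HepG2 with GAL4-UAS multiplex reporter constructs (TRANS format, chimeric receptor-GAL4); treat 24 h; extract RNA, reverse-transcribe, PCR-amplify, FAM-label, HpaI-digest; resolve fragments by capillary electrophoresis. Upward response vs DMSO.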

[9] = biological target: Hepatocyte nuclear factor 4-alpha (Homo sapiens) (UniProt P41235); assay: ATG_HNF4a_TRANS: Attagene TRANS-FACTORIAL HepG2 Assay for human Hepatocyte Nuclear Factor 4 alpha (HNF4a) (AID 2282982; active = hit-call score of the fitted dose curve at least 0.9, where 1 is the maximum); conditions: HepG2 HNF4a transactivation reporter, mRNA readout
Procedure, shortened: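 Cells used were human HepG2, transiently carrying GAL4-UAS reporter units read out against exogenous NR-GAL4 chimeras. Reporter transcript levels after 24 h dosing were quantified by fluorescent RT-PCR and capillary electrophoresis.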

[10] = ATG_M_06_TRANS: Attagene TRANS-FACTORIAL HepG2 Assay for M06 Transcription Factor (Internal Marker) (AID 2282983; active = hit-call score of the fitted dose curve at least 0.9, where 1 is the maximum); conditions: HepG2 Attagene TRANS M06 internal marker reporter
Procedure, shortened: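 Transfect HepG2 with MRTUs → dose compounds 24 h → isolate RNA, oligo(dT) RT → PCR with reporter primers → 6-FAM primer extension → HpaI digest → CE fragment analysis. Positive direction vs DMSO.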

[11] = biological target: Transcriptional activator Myb (Homo sapiens) (UniProt P10242); assay: ATG_Myb_CIS: Attagene CIS-FACTORIAL HepG2 Assay for human Myeloblastosis (Myb) Proto-Oncogene Transcription Factor (AID 2282986); conditions: HepG2 Attagene CIS-FACTORIAL Myb reporter transcription; actives raise or lower the signal
Procedure, shortened: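 HepG2, transient MRTU transfection (cis-element promoters, endogenous TF activity), 24 h compound exposure. Readout: reporter mRNA via RT-PCR, 6-FAM labeling, HpaI digest, capillary electrophoresis. Gain/loss fit vs DMSO.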

[12] = biological target: Nuclear respiratory factor 1 (Homo sapiens) (UniProt Q16656); assay: ATG_NRF1_CIS: Attagene CIS-FACTORIAL HepG2 Assay for human Nuclear Respiratory Factor 1 (NRF1) Orphan Gene (AID 2282987); conditions: HepG2 NRF1 cis-element reporter, Attagene multiplex; actives raise or lower the signal
Procedure, shortened: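 Endogenous NRF1-driven reporter transcription measured in transiently transfected human HepG2 liver cells. Readout: reporter mRNA by RT-PCR and capillary electrophoresis with fluorescence detection, 24 h post-dosing. Gain or loss of signal fitted relative to DMSO baseline.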

[13] = ATG_NFI_CIS: Attagene CIS-FACTORIAL HepG2 Assay for human Nuclear Factor I (NFI) (AID 2282989); conditions: HepG2 cis-regulatory reporter, NFI response element transcription; actives raise or lower the signal
Procedure, shortened: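 Read-out: reporter mRNA via RT-PCR plus capillary electrophoresis with fluorescence detection. Transiently transfected HepG2 (endogenous TF activity on cis promoters), 24 h compound exposure; gain or loss of signal fitted against DMSO.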

[14] = biological target: Myc proto-oncogene protein (Homo sapiens) (UniProt P01106); assay: ATG_Myc_CIS: Attagene CIS-FACTORIAL HepG2 Assay for human Myelocytomatosis (Myc) Proto-Oncogene Transcription Factor (AID 2282990); conditions: HepG2, Attagene cis-reporter transcription factor activity; actives raise or lower the signal
Procedure, shortened: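 HepG2 cells transiently transfected with multiple cis-promoter-driven reporter transcription units, so endogenous TF activity is read. After 24 h compound exposure, reporter mRNA was quantified by RT-PCR, 6-FAM labelling, HpaI digestion and capillary electrophoresis; bidirectional fit versus DMSO.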

[15] = biological target: Bile acid receptor (Homo sapiens) (UniProt Q96RI1); assay: ATG_FXR_TRANS: Attagene TRANS-FACTORIAL HepG2 Assay for Farnesoid X Receptor (FXR) (AID 2282979; active = hit-call score of the fitted dose curve at least 0.9, where 1 is the maximum;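 note: hits raise reporter mRNA above DMSO so AC50 marks FXR activation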); conditions: HepG2 Attagene TRANS FXR-GAL4 reporter transcription
Procedure, shortened: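 Transient transfection of HepG2 with multiplexed GAL4-UAS reporter units; exogenous FXR-GAL4 chimera. Dose 24 h → TriZol RNA → oligo(dT) RT → PCR, 6-FAM primer extension, HpaI cut → CE. Gain vs DMSO.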

[16] = ATG_M_19_TRANS: Attagene TRANS-FACTORIAL HepG2 Assay for M19 Transcription Factor (Internal Marker) (AID 2282974; active = hit-call score of the fitted dose curve at least 0.9, where 1 is the maximum); conditions: HepG2 Attagene TRANS-FACTORIAL M19 internal marker reporter
Procedure, shortened: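 24 h chemical exposure of transiently transfected HepG2 (MRTU library). RNA → oligo(dT) RT → PCR → 6-FAM labelling → HpaI cut → CE fluorescence. Positive-direction fit vs DMSO baseline; background internal-marker readout.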

[17] = ATG_M_32_TRANS: Attagene TRANS-FACTORIAL HepG2 Assay for M32 Transcription Factor (Internal Marker) (AID 2282984; active = hit-call score of the fitted dose curve at least 0.9, where 1 is the maximum;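 note: transcript level of a background control reporter unit measured by RT-PCR and capillary electrophoresis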); conditions: HepG2 Attagene TRANS M32 internal marker reporter
Procedure, shortened: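 Human hepatoma HepG2, transient MRTU transfection, 24 h treatment. RNA → RT-PCR → fluorescent primer extension → HpaI digest (2 h, 37 C) → CE. Positive-direction fit vs DMSO.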

[18] = biological target: Nuclear receptor subfamily 4 group A member 2 (Homo sapiens) (UniProt P43354); assay: ATG_NURR1_TRANS: Attagene TRANS-FACTORIAL HepG2 Assay for human Nuclear Receptor Related Protein 1 (NURR1) (AID 2282985; active = hit-call score of the fitted dose curve at least 0.9, where 1 is the maximum); conditions: HepG2 Attagene TRANS reporter, mRNA readout
Procedure, shortened: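 After 24 h chemical dosing, total RNA from transiently transfected HepG2 cells was reverse-transcribed and reporter cDNA PCR-amplified, FAM-labelled and analysed by capillary electrophoresis. Activity fitted in positive direction, DMSO as negative control.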

[19] = biological target: Estrogen receptor (Homo sapiens) (UniProt P03372); assay: ATG_ERa_TRANS: Attagene TRANS-FACTORIAL HepG2 Assay for human Estrogen Receptor alpha (ERa) (AID 2282970; active = hit-call score of the fitted dose curve at least 0.9, where 1 is the maximum); conditions: HepG2 Attagene TRANS ERa GAL4 reporter, mRNA
Procedure, shortened: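 Human liver HepG2, transient transfection of multiple GAL4-UAS reporter units; TRANS format (exogenous NR-Gal4 chimera). 24 h dosing. Readout: reporter mRNA, RT-PCR, 6-FAM primer extension, HpaI digest, capillary electrophoresis. Positive direction vs DMSO.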

[20] = biological target: Oxysterols receptor LXR-beta (Homo sapiens) (UniProt P55055); assay: ATG_LXRb_TRANS: Attagene TRANS-FACTORIAL HepG2 Assay for human Liver X Receptor beta (LXRb) (AID 2282981; active = hit-call score of the fitted dose curve at least 0.9, where 1 is the maximum); conditions: HepG2 Attagene TRANS GAL4-LXRb reporter, mRNA
Procedure, shortened: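 In this TRANS format, exogenous chimeric NR-Gal4 protein activity, not endogenous factors, drives reporter expression in transfected human HepG2 cells. Exposure lasted 24 h; reporter mRNA was read by fluorescent capillary electrophoresis.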

Measured: outcome

Chain of Nuclear receptor subfamily 1 group I member 3 (Homo sapiens) (Q14994 whole entry, looked up, the tested form may be a part): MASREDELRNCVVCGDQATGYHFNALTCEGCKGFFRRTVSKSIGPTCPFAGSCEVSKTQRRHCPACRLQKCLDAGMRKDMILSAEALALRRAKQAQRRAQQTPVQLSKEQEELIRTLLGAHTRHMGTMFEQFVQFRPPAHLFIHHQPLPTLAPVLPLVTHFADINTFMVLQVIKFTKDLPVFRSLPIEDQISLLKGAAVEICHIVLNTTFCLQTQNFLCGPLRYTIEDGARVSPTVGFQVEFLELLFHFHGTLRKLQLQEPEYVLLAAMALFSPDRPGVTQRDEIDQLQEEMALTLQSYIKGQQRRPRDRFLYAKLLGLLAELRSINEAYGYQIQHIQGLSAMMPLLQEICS
Chain of Myc proto-oncogene protein (Homo sapiens) (P01106 whole entry, looked up): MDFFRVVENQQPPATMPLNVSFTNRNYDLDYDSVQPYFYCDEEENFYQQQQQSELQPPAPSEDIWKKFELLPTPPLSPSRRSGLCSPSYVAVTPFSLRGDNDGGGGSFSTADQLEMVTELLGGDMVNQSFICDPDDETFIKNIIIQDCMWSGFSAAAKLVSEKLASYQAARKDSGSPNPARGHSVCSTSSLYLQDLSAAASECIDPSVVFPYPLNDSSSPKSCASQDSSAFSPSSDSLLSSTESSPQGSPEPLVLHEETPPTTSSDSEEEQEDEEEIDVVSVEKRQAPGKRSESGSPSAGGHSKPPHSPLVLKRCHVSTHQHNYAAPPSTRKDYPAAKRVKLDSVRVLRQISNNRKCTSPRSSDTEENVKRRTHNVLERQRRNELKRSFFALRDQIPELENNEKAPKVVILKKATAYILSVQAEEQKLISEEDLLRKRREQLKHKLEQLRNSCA
Chain of Transcriptional activator Myb (Homo sapiens) (P10242 whole entry, looked up): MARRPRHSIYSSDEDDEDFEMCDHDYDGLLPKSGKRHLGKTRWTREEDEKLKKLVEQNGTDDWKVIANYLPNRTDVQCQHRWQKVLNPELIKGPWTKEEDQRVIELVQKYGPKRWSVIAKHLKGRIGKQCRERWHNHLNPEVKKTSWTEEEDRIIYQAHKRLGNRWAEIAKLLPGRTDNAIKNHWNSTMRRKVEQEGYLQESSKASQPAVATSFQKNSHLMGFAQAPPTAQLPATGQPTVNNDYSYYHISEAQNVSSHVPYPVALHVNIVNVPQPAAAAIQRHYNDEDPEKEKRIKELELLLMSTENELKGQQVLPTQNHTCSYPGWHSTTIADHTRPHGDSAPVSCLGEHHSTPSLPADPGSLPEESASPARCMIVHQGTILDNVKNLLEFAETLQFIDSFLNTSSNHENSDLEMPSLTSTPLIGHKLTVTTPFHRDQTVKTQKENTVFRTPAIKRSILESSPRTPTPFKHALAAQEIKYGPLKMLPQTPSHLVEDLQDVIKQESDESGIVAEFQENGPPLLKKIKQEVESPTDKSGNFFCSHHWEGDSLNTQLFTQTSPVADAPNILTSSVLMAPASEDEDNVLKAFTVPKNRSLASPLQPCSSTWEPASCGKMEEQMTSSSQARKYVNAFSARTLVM
Chain of Hepatocyte nuclear factor 4-alpha (Homo sapiens) (P41235 whole entry, looked up, the tested form may be a part): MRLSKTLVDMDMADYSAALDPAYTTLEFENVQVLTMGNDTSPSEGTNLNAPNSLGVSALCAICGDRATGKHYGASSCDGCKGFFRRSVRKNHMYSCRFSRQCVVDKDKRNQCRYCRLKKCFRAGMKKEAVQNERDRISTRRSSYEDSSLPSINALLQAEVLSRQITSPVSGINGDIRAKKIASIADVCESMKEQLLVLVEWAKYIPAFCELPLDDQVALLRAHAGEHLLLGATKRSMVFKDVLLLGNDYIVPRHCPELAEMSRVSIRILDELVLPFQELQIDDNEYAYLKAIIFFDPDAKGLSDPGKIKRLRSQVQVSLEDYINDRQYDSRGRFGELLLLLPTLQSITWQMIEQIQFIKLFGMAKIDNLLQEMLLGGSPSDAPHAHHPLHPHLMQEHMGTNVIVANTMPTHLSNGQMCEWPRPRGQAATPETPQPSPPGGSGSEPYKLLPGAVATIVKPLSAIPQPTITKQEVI
Chain of X-box-binding protein 1 (Homo sapiens) (P17861 whole entry, looked up): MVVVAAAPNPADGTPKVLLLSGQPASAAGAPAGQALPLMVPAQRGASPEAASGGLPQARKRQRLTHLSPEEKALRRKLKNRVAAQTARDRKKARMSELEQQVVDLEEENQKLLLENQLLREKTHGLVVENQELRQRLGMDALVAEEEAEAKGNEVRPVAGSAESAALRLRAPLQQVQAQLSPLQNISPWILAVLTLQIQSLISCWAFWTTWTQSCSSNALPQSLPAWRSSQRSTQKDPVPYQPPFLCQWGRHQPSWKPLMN
Chain of Nuclear respiratory factor 1 (Homo sapiens) (Q16656 whole entry, looked up): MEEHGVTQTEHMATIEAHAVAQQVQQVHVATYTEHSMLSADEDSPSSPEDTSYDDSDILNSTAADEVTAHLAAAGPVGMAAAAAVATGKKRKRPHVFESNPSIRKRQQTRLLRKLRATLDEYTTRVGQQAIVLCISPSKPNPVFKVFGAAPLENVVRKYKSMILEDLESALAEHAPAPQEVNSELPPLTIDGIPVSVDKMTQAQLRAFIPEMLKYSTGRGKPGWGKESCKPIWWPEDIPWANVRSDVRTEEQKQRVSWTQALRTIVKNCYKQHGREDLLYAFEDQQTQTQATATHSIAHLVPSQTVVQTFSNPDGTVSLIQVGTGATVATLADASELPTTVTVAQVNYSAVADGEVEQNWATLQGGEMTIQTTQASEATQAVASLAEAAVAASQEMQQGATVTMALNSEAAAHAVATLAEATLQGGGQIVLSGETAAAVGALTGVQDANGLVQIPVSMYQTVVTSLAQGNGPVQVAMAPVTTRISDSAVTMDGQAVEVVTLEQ
Chain of Estrogen-related receptor gamma (Homo sapiens) (P62508 whole entry, looked up, the tested form may be a part): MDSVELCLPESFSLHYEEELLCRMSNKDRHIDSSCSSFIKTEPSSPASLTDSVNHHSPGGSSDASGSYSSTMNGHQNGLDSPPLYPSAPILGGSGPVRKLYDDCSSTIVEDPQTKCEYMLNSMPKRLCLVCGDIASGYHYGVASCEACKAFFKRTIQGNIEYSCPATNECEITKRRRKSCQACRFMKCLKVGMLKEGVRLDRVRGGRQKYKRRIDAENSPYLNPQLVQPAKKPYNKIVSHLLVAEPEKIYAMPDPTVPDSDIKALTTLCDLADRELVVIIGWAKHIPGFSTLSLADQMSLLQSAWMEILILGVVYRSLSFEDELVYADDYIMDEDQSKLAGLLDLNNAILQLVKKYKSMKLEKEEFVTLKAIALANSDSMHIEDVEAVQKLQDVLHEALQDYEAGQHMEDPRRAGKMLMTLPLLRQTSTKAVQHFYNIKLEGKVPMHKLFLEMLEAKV
Chain of Glucocorticoid receptor (Homo sapiens) (P04150 whole entry, looked up, the tested form may be a part): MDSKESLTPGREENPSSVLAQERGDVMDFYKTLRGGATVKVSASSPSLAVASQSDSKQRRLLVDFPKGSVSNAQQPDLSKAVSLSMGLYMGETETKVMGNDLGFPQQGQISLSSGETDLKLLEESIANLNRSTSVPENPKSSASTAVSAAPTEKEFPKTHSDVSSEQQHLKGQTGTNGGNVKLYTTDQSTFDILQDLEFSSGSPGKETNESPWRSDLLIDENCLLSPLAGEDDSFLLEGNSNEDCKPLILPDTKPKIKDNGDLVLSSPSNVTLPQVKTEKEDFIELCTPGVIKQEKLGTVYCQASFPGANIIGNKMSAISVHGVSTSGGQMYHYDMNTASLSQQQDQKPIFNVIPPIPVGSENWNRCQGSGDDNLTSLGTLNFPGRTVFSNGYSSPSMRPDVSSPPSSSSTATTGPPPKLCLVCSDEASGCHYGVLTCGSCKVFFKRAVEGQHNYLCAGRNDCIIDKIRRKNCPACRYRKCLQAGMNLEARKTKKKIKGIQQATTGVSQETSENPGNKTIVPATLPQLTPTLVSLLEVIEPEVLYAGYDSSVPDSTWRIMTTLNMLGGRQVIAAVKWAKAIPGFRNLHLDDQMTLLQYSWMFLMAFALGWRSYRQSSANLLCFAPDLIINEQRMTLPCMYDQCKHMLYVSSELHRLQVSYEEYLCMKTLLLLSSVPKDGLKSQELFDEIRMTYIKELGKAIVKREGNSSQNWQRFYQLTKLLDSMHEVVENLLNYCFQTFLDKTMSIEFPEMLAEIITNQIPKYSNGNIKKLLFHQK
Chain of Oxysterols receptor LXR-alpha (Homo sapiens) (Q13133 whole entry, looked up, the tested form may be a part): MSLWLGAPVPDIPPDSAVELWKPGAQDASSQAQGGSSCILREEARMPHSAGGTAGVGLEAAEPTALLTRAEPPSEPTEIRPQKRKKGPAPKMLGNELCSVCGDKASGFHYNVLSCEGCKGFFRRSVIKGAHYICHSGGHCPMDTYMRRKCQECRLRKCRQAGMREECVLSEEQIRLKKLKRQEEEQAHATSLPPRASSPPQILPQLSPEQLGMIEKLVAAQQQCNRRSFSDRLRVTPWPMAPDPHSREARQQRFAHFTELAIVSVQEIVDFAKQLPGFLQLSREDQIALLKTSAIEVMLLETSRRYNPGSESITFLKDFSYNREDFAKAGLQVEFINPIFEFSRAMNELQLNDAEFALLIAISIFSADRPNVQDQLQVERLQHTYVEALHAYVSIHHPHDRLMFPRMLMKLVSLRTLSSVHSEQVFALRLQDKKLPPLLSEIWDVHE
Chain of Nuclear receptor subfamily 4 group A member 2 (Homo sapiens) (P43354 whole entry, looked up): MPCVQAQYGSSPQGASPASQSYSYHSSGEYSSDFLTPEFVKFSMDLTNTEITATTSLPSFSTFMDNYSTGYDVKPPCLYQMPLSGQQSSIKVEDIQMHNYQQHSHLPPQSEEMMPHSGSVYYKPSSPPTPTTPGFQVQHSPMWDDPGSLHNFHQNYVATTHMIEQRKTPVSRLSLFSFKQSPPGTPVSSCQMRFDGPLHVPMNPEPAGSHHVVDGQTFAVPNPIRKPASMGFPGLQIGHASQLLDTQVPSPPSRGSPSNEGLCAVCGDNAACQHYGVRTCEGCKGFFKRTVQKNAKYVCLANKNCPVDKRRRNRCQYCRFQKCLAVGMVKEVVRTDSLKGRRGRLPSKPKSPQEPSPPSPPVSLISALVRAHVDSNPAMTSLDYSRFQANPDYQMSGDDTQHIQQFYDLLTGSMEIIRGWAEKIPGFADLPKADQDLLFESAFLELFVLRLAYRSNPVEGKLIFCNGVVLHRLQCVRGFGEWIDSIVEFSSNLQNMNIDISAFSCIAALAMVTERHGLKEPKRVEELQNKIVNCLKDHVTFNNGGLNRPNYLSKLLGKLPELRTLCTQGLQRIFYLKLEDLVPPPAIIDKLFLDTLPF

S=c1[nH]c2ccccc2s1
not listed: [15] | [16] | [17] | [18] | [19] | [20]
inactive: all other assays above

CC(COCC(C)OC(=O)c1ccccc1)OC(=O)c1ccccc1 (stereo unspecified)
not listed: [3] | [8] | [16] | [17] | [18] | [19] | [20]
inactive: all other assays above

C/C=C/C=C/C(=O)O
not listed: [6] | [7] | [8] | [15] | [18] | [19] | [20]
inactive: all other assays above

O=NO
not listed: [3] | [6] | [7] | [8] | [15] | [16] | [19] | [20]
inactive: all other assays above

COc1ccc(C(=O)Nc2nc3ccccc3c(NCc3ccccc3)c2C#N)cc1
not listed: [3] | [4] | [7] | [10] | [15] | [17]
inactive: all other assays above
